Experimental findings from PubChem BioAssay AID2073 (Sanford-Burnham Center for Chemical Genomics, 2009) are described below.

As a reminder, the inhibition is the change of the read-out against control, counted positive when it falls.

For this test, the target named is Voltage-dependent N-type calcium channel subunit alpha-1B (Homo sapiens) (UniProt Q00975). As to the kind of experiment: inhibitors of Mint1-CaV2.2 protein interaction, biochemical, HTRF (AID 2073). Conditions: at 20 µM, stronger effect = higher value. Background: Time-resolved FRET reads energy transfer from a long-lived donor to a nearby acceptor.

Out of some 290,000 compounds screened, about 570 (0.2%) were called active. Roughly 1% stayed inconclusive and do not appear here. The sample holds actives, similar compounds and a random draw of the others, so the mix is not that of the screen. No stated cut-off is given here; in the data, active means inhibition mostly above about 51% (no sharp cut-off); inconclusive means no clear call, values can overlap the other calls; inactive means mostly below about 53%.

Voltage-dependent N-type calcium channel subunit alpha-1B (Homo sapiens), sequence (Q00975 whole entry, looked up): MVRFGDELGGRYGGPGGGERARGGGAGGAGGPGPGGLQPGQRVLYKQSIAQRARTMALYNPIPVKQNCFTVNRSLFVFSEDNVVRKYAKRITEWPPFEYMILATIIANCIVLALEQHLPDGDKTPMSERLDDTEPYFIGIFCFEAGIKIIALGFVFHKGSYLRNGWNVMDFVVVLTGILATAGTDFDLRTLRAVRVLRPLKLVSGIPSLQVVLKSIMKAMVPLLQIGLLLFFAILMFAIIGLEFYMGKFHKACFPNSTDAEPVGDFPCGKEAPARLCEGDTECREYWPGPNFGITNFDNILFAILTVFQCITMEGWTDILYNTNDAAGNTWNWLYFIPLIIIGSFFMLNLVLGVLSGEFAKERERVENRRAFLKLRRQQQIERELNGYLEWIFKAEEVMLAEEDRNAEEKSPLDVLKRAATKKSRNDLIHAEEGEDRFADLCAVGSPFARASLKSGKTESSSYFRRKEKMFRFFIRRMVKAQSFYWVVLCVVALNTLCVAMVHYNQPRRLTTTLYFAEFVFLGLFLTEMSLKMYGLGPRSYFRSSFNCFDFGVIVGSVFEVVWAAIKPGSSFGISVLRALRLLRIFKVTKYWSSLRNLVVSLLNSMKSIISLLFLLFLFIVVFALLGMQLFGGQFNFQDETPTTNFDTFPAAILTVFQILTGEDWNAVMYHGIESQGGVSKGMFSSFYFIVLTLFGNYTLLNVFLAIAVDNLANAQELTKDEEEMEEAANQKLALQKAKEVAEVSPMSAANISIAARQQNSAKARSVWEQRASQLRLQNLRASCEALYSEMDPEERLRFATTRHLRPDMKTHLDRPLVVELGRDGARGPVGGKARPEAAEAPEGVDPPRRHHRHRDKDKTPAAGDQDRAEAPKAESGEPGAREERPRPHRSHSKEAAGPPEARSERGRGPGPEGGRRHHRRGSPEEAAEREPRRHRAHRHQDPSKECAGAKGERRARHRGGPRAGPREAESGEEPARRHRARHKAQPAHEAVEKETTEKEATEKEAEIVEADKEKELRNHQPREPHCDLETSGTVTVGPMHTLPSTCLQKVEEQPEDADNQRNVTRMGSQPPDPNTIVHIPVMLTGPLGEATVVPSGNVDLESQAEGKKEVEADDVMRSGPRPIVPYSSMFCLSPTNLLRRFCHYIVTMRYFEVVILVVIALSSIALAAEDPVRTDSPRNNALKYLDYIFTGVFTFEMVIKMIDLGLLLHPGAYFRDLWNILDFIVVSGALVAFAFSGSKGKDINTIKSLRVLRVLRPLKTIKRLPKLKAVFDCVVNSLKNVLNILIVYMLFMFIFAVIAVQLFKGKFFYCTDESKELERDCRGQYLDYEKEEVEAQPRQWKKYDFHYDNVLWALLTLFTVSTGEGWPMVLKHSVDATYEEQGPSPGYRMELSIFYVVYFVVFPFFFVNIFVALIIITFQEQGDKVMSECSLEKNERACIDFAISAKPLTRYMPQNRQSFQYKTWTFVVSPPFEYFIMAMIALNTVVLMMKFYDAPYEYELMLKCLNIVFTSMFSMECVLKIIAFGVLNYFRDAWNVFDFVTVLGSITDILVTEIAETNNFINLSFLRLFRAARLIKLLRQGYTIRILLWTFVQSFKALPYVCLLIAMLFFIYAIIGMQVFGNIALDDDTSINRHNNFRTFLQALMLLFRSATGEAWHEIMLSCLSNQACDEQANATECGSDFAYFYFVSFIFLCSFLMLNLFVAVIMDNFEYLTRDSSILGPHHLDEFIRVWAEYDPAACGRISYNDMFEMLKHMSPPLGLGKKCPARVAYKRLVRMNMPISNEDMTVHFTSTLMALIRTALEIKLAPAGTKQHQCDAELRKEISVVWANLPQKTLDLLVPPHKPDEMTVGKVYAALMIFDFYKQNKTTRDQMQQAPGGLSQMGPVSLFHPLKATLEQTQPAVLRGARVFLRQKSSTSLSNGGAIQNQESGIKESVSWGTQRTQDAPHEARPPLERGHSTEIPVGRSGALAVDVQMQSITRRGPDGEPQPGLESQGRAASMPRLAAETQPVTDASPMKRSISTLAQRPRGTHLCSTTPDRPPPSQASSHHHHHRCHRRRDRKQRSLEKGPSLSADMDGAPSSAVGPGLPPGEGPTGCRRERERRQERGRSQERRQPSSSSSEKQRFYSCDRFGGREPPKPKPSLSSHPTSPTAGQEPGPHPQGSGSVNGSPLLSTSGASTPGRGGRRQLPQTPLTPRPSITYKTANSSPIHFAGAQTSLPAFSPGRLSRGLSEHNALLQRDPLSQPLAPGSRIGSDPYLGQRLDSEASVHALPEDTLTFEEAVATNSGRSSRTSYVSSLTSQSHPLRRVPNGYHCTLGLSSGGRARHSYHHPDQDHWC

For the compound `CCCn1c(C(C)Nc2nc(-c3ccc(Cl)c([N+](=O)[O-])c3)cs2)nc2cc(Cl)c(N3CCCCC3)cc21` (configuration not stated), the inhibition was 21% (inactive). Same read-out and setting: the same measure for `COc1cc(OC)c(C2C(C#N)=C(C)NC(C)=C2C#N)c(C(=O)O)c1`: -3.5% (inactive); for `CCCCP(=O)(CCCC)Cc1ccccc1`: -0.8% (inactive); for `N#C/C(=C\c1ccc(C(=O)O)cc1)c1nc2sc3c(c2c(=O)[nH]1)CCCC3`: 73.5% (active). For `Cc1[nH]n(-c2ccccc2)c(=O)c1C=Nc1ccc(S(N)(=O)=O)cc1`, the inhibition is 0.1% (inactive).

For `CCOc1ccc(C(=O)NCC(=O)OCC(=O)c2ccc3c(c2)-c2ccccc2C3)cc1`, the inhibition is 18.8% (inactive). Same read-out and setting: for `CCn1c(SCC(=O)N2CCC(C)CC2)nc2c1c(=O)n(C)c(=O)n2C` the value was 2.5% (inactive); for `Cc1nn(Cc2noc(C(=O)NCCc3ccccn3)n2)c(C)c1Br`, 7.3% (inactive). Turning to `Cc1ccc(C)c(S(=O)(=O)NCc2ccc(C(=O)N3CCOCC3)cc2)c1`, the inhibition was -3.9% (inactive). Still for that read-out and setting: for `Cc1ccc(C2=CSC3=NNC4(CCCCC4)NN23)cc1` the value was 8.9% (inactive). The same measure, in the same setting: the same measure for `COc1ccc(-c2cc(-c3ccco3)[nH]c(=O)c2C#N)cc1`: 24.8% (inactive). Consider `Cc1cc(C)c(C#N)c(Nc2ccccc2Cl)n1`, for which the inhibition was 5.7% (inactive). On the same count and under the same terms, for `CC(C)Oc1ccc(/C=C/C(=O)NCC2COc3ccccc3O2)cc1` (configuration not stated) the value was -5% (inactive); for `COc1ccc(/C=C2\SC(=S)N(CCC(=O)NCCCN3CCOCC3)C2=O)cc1`, -10.7% (inactive).

As to `COc1ccc2[nH]c(=O)c(CN(Cc3ccco3)C(c3nnnn3Cc3ccccc3)C(C)C)cc2c1` (configuration not stated), the inhibition is 12.1% (inactive). The same measure, in the same setting: for `COc1ccc(N2C(=O)c3cc4ccccc4cc3C2=O)cc1` the value was 4.4% (inactive); for `COCCn1c(SCC(=O)Nc2ccc(F)cc2)nc2ccccc2c1=O`, 6.9% (inactive); for `O=C(COC(=O)CCC(=O)c1cccs1)NCc1cccs1`, -3.4% (inactive). Same read-out and setting: for `CCNC(=O)NC(=O)COC(=O)C1CSC2(C)CCC(=O)N12` (configuration not stated) the value was 3.1% (inactive); for `COc1ccc(Cl)cc1NC(=O)c1ccc2c(SCC(=O)O)c3c(nc2c1)CCCC3`, 12.3% (inactive). Same read-out and setting: the same measure for `O=C(O)c1ccc(/C=C/c2nc3sc4c(c3c(=O)[nH]2)CCC4)cc1`: 40.5% (inactive); for `CNC(=S)N1CCN=C1Nc1nc(C)cc(C)n1`: 3.5% (inactive). `NC(=O)c1cc(N2C(=O)C=CC2=O)ccc1Cl`: the inhibition is 47% (inactive). For the compound `CC(=O)Nc1cc2c3c(c1)CCN3C(=O)CC2`, the inhibition was 0.4% (inactive). Still for that read-out and setting: for `COc1cccc(/C=C(/CC(=O)Nc2ccc(N3CCOCC3)cc2)c2nc3ccccc3s2)c1` the value was 59.9% (active); for `CNC(=O)CCn1nc(-c2ccc(C)cc2)c2ccccc2c1=O`, -2.1% (inactive); for `CCOC(=O)c1sc(NC(=O)CN2C(=O)NC3(CC(C)CC(C)(C)C3)C2=O)c(C(=O)OCC)c1C` (configuration not stated), 13.6% (inactive).

Turning to `O=C(NN1C(=O)C2C3C=CC(C3)C2C1=O)c1ccncc1` (configuration not stated), the inhibition was 5.7% (inactive). On the same count and under the same terms, the same measure for `O=C(Nc1ccc(NC(=O)c2sc3ccccc3c2Cl)cc1)c1ccco1`: 60.5% (active); for `COc1cc(/C=C/c2ccc3cccc(O)c3n2)cc(OC)c1OC`: 24.9% (inactive); for `CC1(C)Cc2c(c(-c3ccco3)nc3sc4c(NCCCO)ncnc4c23)CO1`: 5.3% (inactive). As for `O=C(Nc1cccc(NC(=O)c2sc3ccccc3c2Cl)c1)c1ccco1`, the inhibition was 12.7% (inactive).

As for `CCCCc1ccc(-c2csc(/C(C#N)=C\c3ccco3)n2)cc1`, the inhibition was 57.8% (active). With `COc1cc(OC)c(C2CC(=O)N3CN(c4ccc(C)cc4)CSC3=C2C#N)cc1OC` (configuration not stated), the inhibition is 65.7% (inactive). Also, the inhibition (measured here: average of repeat tests) turned out to be 14.9%. Turning to `COc1cccc2c(=O)c3cccc(N)c3[nH]c12`, the inhibition was 52.3% (active). On the same count and under the same terms, for `C/C(=N\NC(=O)c1cccs1)c1ccc(C(=O)O)s1` the value was 12.5% (inactive).

Take `Cc1c(CC(=O)NCC(=O)NCC(=O)O)c(=O)oc2cc3c(cc12)CCC(C)(C)O3`: the inhibition was 16.3% (inactive).

On to `COc1cccc(-c2nc(NCc3cccnc3)c3ccccc3n2)c1O`, for which the inhibition is 14.2% (inactive).

On to `O=C1N/C(=C/c2ccc(N3CCOCC3)o2)C(=O)N1c1cccc(Cl)c1`, for which the inhibition was 58.7% (active).

In the case of `Cc1ccc(-c2nc(C=Nc3ccccc3)c(O)o2)cc1`, the inhibition was -6.2% (inactive).

On to `NS(=O)(=O)c1ccc(NCc2c(F)cccc2Cl)cc1`, for which the inhibition is -1.1% (inactive).

In the case of `CS(=O)(=O)C1=NSC2=NC(=O)/C(=C\c3cccn3-c3ccccc3Cl)C(=N)N21`, the inhibition was 68.7% (active). The same measure, in the same setting: the same measure for `CCN(CC)CCN(C(=O)c1ccc2c(c1)OCCO2)c1nc2ccc(C)cc2s1`: -5.5% (inactive); for `CC1(C)Cc2c(c(N3CCCC3)nc3sc4c(N5CCN(CCO)CC5)ncnc4c23)CO1`: -8.9% (inactive). Same read-out and setting: the same measure for `Cc1cc(=O)cc(C)n1-c1ccc(Cl)cc1`: 7.3% (inactive). `CCOC(=O)C(O)(CC(=O)c1ccc(OC)cc1)C(F)(F)F` (configuration not stated): the inhibition was -6.5% (inactive).

In the case of `COc1ccc(CCN(C(=S)Nc2ccccc2)C2CC(=O)N(c3ccccc3)C2=O)cc1` (configuration not stated), the inhibition is 6.3% (inactive). Same read-out and setting: the same measure for `CCCCc1[nH]nc2c1C1(C(=O)N(CC)c3ccccc31)C(C#N)=C(N)O2` (configuration not stated): -5.8% (inactive); for `COc1ccc(N=C2NC(=O)/C(=C\c3ccco3)S2)cc1`: 81.2% (active). For `Cn1nc(C(F)(F)F)c(-c2ccc(Br)cc2)c1NC(=O)c1nccnc1C(=O)O`, the inhibition is 0.4% (inactive).

For `COc1ccccc1N(CC(=O)N(CC(C)C)CC(C)C)S(=O)(=O)c1cccs1`, the inhibition was -4.4% (inactive). On the same count and under the same terms, the same measure for `COc1ccc(N2CCN(C(=O)c3ccc4c(=O)n5c(nc4c3)CCCCC5)CC2)cc1`: -6.5% (inactive). On the same count and under the same terms, for `CCc1ccccc1NS(=O)(=O)c1cccc2nsnc12` the value was 4.2% (inactive).

Regarding `COc1cc(/C=C2\SC(=N)N(c3ccc4c(c3)OCO4)C2=O)cc(OC)c1O`, the inhibition was -8.5% (inactive).

`O=C(CN1CCCCCC1=O)N1CCN(S(=O)(=O)c2cccs2)CC1`: the inhibition was 14.5% (inactive).

As for `COc1ccc(/C=C/c2ccc3c(Br)ccc(O)c3n2)cc1`, the inhibition was 32.5% (inactive). Same read-out and setting: for `O=C(NC1CC1)c1cc(-c2ccco2)nc2ccccc12` the value was 38.6% (inactive); for `O=C(Nc1ccc2nc(-c3ccco3)c(-c3ccco3)nc2c1)N1CCCCCC1`, 71.2% (active); for `COc1ccc(CN2C(=O)Cc3c2nc(N)c2c(N)nc(N4CCCCC4)c(C#N)c32)cc1`, 24.2% (inactive). Take `C=CCn1c(=NC(=O)c2cc(Cl)sc2Cl)sc2cc(S(N)(=O)=O)ccc21`: the inhibition is 27.4% (inactive). The same measure, in the same setting: for `O=C(Nc1ccc(C2=NCCN2)cc1)c1ccc(C(=O)Nc2ccc(C3=NCCN3)cc2)c(Cl)c1` the value was 51.6% (active); for `Cc1ccc(C(=O)Nc2ncc([N+](=O)[O-])s2)cc1`, 11.7% (inactive). The same measure, in the same setting: the same measure for `Cc1cc([N+](=O)[O-])c2c(c1C)C1C=CCC1C(c1ccccn1)N2` (configuration not stated): 42.9% (inactive). As to `Cc1ccc(NC(=O)Cn2nnc(C(=O)NCc3ccc4c(c3)OCO4)c2N)cc1`, the inhibition is 9.7% (inactive). Still for that read-out and setting: the same measure for `c1cnc(-c2noc(CN3CCN(C4C5CC6CC(C5)CC4C6)CC3)n2)cn1` (configuration not stated): -1.9% (inactive). Same read-out and setting: the same measure for `CCc1ccc(C(=O)NNc2ccc(Cl)cc2)cc1`: -10.8% (inactive).
